Measured values: the supplement of paper PMC10127200
Counter-ions that a name gives are not always drawn.

Tests used:
Assay in all cases: Euclidean distance of Cell Painting phenotypic profile (signed KS, 77 features) to DMSO centroid (dimensionless distance); 5 or 10 uM (library dependent); higher = stronger phenotypic change vs DMSO (phenoactivity)
Conditions in all cases: 48 h
786-O = system: 786-O
How it was run: (§1)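 At 10 or 5 uM, as set by the library, and 0.1% DMSO final, compounds were applied for 48 h to five cancer lines and one healthy fibroblast line. Stained cells were imaged confocally at 20X in 9 fields per well, and Harmony extracted 77 features scored as signed Kolmogorov-Smirnov statistics against vehicle wells on the same plate. Profiles underwent plate-position correction, correlation weighting and replicate averaging at the top dose. Phenoactivity is the Euclidean distance from each such profile to the median vehicle profile.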

A549 = system: A549
How it was run: as §1

DU145 = system: DU145
How it was run: as §1

FB = system: FB
How it was run: as §1

HEPG2 = system: HEPG2
How it was run: as §1

OVCAR4 = system: OVCAR4
How it was run: as §1

| Compound | Euclidean distance (786-O) | Euclidean distance (A549) | Euclidean distance (DU145) | Euclidean distance (FB) | Euclidean distance (HEPG2) | Euclidean distance (OVCAR4) |
| --- | --- | --- | --- | --- | --- | --- |
| C#C[C@]1(O)CC[C@H]2[C@@H]3CCC4=CCCC[C@@H]4[C@H]3C(=C)C[C@@]21CC [Desogestrel] | 0.933 | 0.431 | 0.928 | 0.753 | 0.742 | 0.826 |
| COc1ccc(-c2oc3c(CC=C(C)C)c(O[C@@H]4O[C@H](CO)[C@@H](O)[C@H](O)[C@H]4O)cc(O)c3c(=O)c2O[C@@H]2O[C@@H](C)[C@H](O)[C@@H](O)[C@H]2O)cc1 [Icariin] | 0.632 | 0.62 | 0.973 | 0.818 | 0.96 | 0.993 |
| COc1cc(N)c(Cl)cc1C(=O)NC1CCN(Cc2ccccc2)CC1 [Clebopride (malate)] | 1.13 | 0.613 | 1.21 | 1.12 | 0.547 | 0.852 |
| O=C(CCCCCCC(=O)Nc1ccccc1)NO [Vorinostat (SAHA. MK0683)] | 3.44 | 2.96 | 3.15 | 3.77 | 3.15 | 2.85 |
| Cc1ccc(NC(=O)c2cccc(N(C)C)c2)cc1NC(=O)c1ccc(O)cc1 | 2.67 | 2.66 | 2.38 | 2.03 | 1.55 | 2.26 |
| C[C@H](Nc1ccc(C#N)n(C)c1=O)c1cc2cc(Cl)ccc2[nH]c1=O [Olutasidenib (FT-2102)] | 1.42 | 0.866 | 0.784 | 1.36 | 0.641 | 1.06 |
| CC(=O)NC[C@H]1CN(c2ccc(N3CCOCC3)c(F)c2)C(=O)O1 [Linezolid] | 1.83 | 1.27 | 1.73 | 0.611 | 0.92 | 1.35 |
| C[C@@H](N)[C@H]1CC[C@H](C(=O)Nc2ccncc2)CC1 | 3.12 | 3.33 | 3.45 | 2.59 | 1.02 | 3.15 |
| O=c1c(O[C@@H]2O[C@H](CO)[C@@H](O)[C@H](O)[C@H]2O)c(-c2ccc(O)c(O)c2)oc2cc(O)cc(O)c12 [Isoquercitrin] | 0.868 | 0.899 | 0.931 | 0.989 | 0.812 | 1.03 |
| CCn1cc(C(=O)O)c(=O)c2cnc(N3CCCC3)nc21 [Piromidic Acid] | 1.37 | 0.767 | 0.647 | 0.879 | 0.512 | 1.02 |
| CCCOC(C(=O)OC1CCN(C)CC1)(c1ccccc1)c1ccccc1 [Propiverine hydrochloride] | 1.73 | 1.08 | 1.34 | 1.33 | 1.39 | 1.35 |
| Cc1cc(O)c2c(c1)C(=O)c1cc(O)cc(O)c1C2=O [Emodin] | 1.3 | 1.13 | 1.01 | 1 | 1.85 | 0.712 |
| Cc1nc(N)sc1-c1ccnc(Nc2ccc(N3CCOCC3)cc2)n1 | 2.86 | 3.52 | 1.18 | 1.92 | 2.08 | 2.59 |
| CN1CCN(CCCN2c3ccccc3Sc3ccc(C(F)(F)F)cc32)CC1 [Trifluoperazine 2HCl] | 2.52 | 2.25 | 1.58 | 2.19 | 3.04 | 1.8 |
| Cn1c(Nc2ccc(C(F)(F)F)cc2)nc2cc(Oc3ccnc(-c4ncc(C(F)(F)F)[nH]4)c3)ccc21 | 1.98 | 1.97 | 1.46 | 3.86 | 1.24 | 1.5 |
| O=C(O)c1cc(-c2ccc(F)cc2F)ccc1O [Diflunisal] | 1.47 | 0.745 | 1.05 | 1.06 | 0.706 | 1.71 |
| CN(C)C(=O)C(CCN1CCC(O)(c2ccc(Cl)cc2)CC1)(c1ccccc1)c1ccccc1 [Loperamide HCl] | 1.64 | 2.14 | 1.81 | 1.85 | 2.35 | 1.42 |
| Nc1ncnc2c1ncn2C1OC(COP(=O)(O)O)C(O)C1O (configuration not stated) [Adenosine 5'-monophosphate monohydrate] | 0.685 | 0.894 | 0.9 | 0.831 | 0.601 | 1.27 |
| COC(=O)C1=C(C)NC(C)=C(C(=O)OC(C)(C)CN(C)CCC(c2ccccc2)c2ccccc2)C1c1cccc([N+](=O)[O-])c1 (configuration not stated) [Lercanidipine] | 1.59 | 2.38 | 1.1 | 1.31 | 1.5 | 2.02 |
| CC(C(=O)O)c1ccc2c(c1)Cc1cccnc1O2 (configuration not stated) [Pranoprofen] | 1.12 | 0.714 | 1.29 | 1.04 | 0.599 | 0.996 |
| CCN(CC)CCCCNc1ncc2cc(-c3cc(OC)cc(OC)c3)c(NC(=O)NC(C)(C)C)nc2n1 | 3.18 | 1.42 | 2.75 | 3.93 | 1.84 | 1.16 |
| CN1CC2c3ccccc3Oc3ccc(Cl)cc3C2C1 (configuration not stated) [Asenapine maleate] | 1.69 | 0.991 | 2.6 | 1.59 | 1.28 | 1.51 |
| Nc1ncn([C@@H]2O[C@H](CO)[C@@H](O)[C@H]2O)c(=O)n1 [Azacitidine] | 1.87 | 1.89 | 1.92 | 2.79 | 1.69 | 1.33 |
| C=C(C)[C@@H]1CC[C@]2(CO)CC[C@]3(C)[C@H](CC[C@@H]4[C@@]5(C)CC[C@H](O)C(C)(C)[C@@H]5CC[C@]43C)[C@@H]12 [Betulin] | 1.24 | 0.846 | 1.07 | 1.2 | 0.765 | 1.1 |

| Compound | Euclidean distance (786-O) | Euclidean distance (A549) | Euclidean distance (DU145) | Euclidean distance (FB) | Euclidean distance (HEPG2) | Euclidean distance (OVCAR4) |
| --- | --- | --- | --- | --- | --- | --- |
| C=CC(=O)Nc1ccc2ncnc(Nc3ccc(OCc4cccc(F)c4)c(Cl)c3)c2c1 | 2.14 | 1.92 | 1.99 | 2.48 | 1.03 | 3.41 |
| CC(N/C(=N\C#N)Nc1ccncc1)C(C)(C)C (configuration not stated) [Pinacidil] | 1.01 | 0.907 | 2.42 | 1.15 | 0.55 | 1.54 |
| OC[C@H]1O[C@@H](Oc2ccc(O)cc2)[C@H](O)[C@@H](O)[C@@H]1O [Arbutin] | 1.12 | 0.916 | 2.06 | 0.914 | 0.919 | 1.73 |
| CN(C(=O)CN(CCO)CC(=O)N(C)C(C)(C)Cc1ccccc1)C(C)(C)Cc1ccccc1 [Oxethazaine] | 1.36 | 2.36 | 1.13 | 2.17 | 1.36 | 1.96 |
| COc1ccc2[nH]c([S+]([O-])Cc3ncc(C)c(OC)c3C)nc2c1 (configuration not stated) [Omeprazole] | 3.37 | 2.83 | 3.32 | 3.97 | 4.04 | 2.98 |
| O=C(O)[C@H]1O[C@@H](Oc2cc3oc(-c4ccccc4)cc(=O)c3c(O)c2O)[C@H](O)[C@@H](O)[C@@H]1O [Baicalin] | 1.89 | 0.742 | 1.25 | 1.48 | 0.763 | 1.22 |
| COc1cc2nccc(Oc3ccc(NC(=O)NC4CC4)c(Cl)c3)c2cc1C(N)=O [Lenvatinib (E7080)] | 2.11 | 0.779 | 1.02 | 3.36 | 1.02 | 1.33 |
| O=c1c(O)c(-c2cc(O)c(O)c(O)c2)oc2cc(O)cc(O)c12 [Myricetin] | 0.872 | 2.24 | 2.15 | 1.76 | 1.1 | 2.1 |
| CO[C@@H]1[C@@H](OC(N)=O)[C@@H](O)[C@H](Oc2ccc3c(O)c(NC(=O)c4ccc(O)c(CC=C(C)C)c4)c(=O)oc3c2C)OC1(C)C [Novobiocin Sodium] | 0.865 | 0.868 | 0.814 | 1.04 | 0.385 | 1.19 |
| c1cnc(NCc2ccc(CNc3ncccn3)cc2)nc1 | 1.17 | 0.784 | 0.977 | 0.642 | 0.488 | 1.22 |
| CCOc1ccc(Cc2cc([C@]34OC[C@](CO)(O3)[C@@H](O)[C@H](O)[C@H]4O)ccc2Cl)cc1 [Ertugliflozin] | 1.45 | 0.762 | 1.22 | 0.862 | 0.465 | 1.23 |
| O=C(/C=C/c1ccc(CN(CCO)CCc2c[nH]c3ccccc23)cc1)NO [LAQ824 (Dacinostat)] | 2.61 | 4.89 | 4.56 | 3.59 | 4.12 | 3.09 |
| CC1=NN(c2ccc(C)c(C)c2)C(=O)/C1=N\Nc1cccc(-c2cccc(C(=O)O)c2)c1O [Eltrombopag Olamine] | 1.58 | 1.04 | 1.13 | 2.4 | 1.69 | 1.49 |
| CC(C)(C)C#Cc1cc(N(C(=O)[C@H]2CC[C@H](C)CC2)[C@H]2CC[C@H](O)CC2)c(C(=O)O)s1 [VX-222 (VCH-222. Lomibuvir)] | 0.681 | 0.474 | 1.14 | 0.678 | 2.05 | 0.601 |
| COc1cc(NS(=O)(=O)c2ccc(N)cc2)ncn1 [Sulfamonomethoxine] | 0.83 | 0.926 | 0.778 | 0.916 | 0.669 | 1.12 |
| CO[C@H]1C[C@@H]2CC[C@@H](C)[C@@](O)(O2)C(=O)C(=O)N2CCCC[C@H]2C(=O)O[C@H]([C@H](C)C[C@@H]2CC[C@@H](OP(C)(C)=O)[C@H](OC)C2)CC(=O)[C@H](C)/C=C(\C)[C@@H](O)[C@@H](OC)C(=O)[C@H](C)C[C@H](C)/C=C/C=C/C=C/1C [Ridaforolimus (Deforolimus. MK-8669)] | 2.74 | 1.98 | 1.3 | 2.88 | 1.37 | 2.04 |
| C[C@@H]1O[C@@H]1P(=O)(O)O [Fosfomycin Disodium] | 1.44 | 0.52 | 0.647 | 0.793 | 0.716 | 0.92 |
| O=C(O)c1ccccc1Nc1cccc(C(F)(F)F)c1 [Flufenamic acid] | 1.11 | 1.08 | 0.674 | 1.09 | 0.711 | 1.36 |
| COc1ccc2cc([C@H](C)C(=O)O)ccc2c1 [Naproxen] | 0.797 | 0.78 | 1.05 | 0.816 | 1.13 | 1.28 |
| C=CC(=O)N1CC[C@H](n2nc(C#Cc3cc(OC)cc(OC)c3)c3c(N)ncnc32)C1 | 2.21 | 1.47 | 2.08 | 4.1 | 3.97 | 1.58 |
| CCNC(=O)CCC/C=C\C[C@@H]1[C@@H](/C=C/[C@@H](O)CCc2ccccc2)[C@H](O)C[C@@H]1O [Bimatoprost] | 1.63 | 1.42 | 0.906 | 1.4 | 0.869 | 1.27 |
| CCCC(=O)OCOC(=O)C1=C(C)NC(C)=C(C(=O)OC)C1c1cccc(Cl)c1Cl (configuration not stated) [Clevidipine Butyrate] | 1.64 | 0.675 | 1.47 | 0.951 | 2.16 | 1.78 |
| C#C[C@]1(O)CC[C@H]2[C@@H]3CCC4=CC(=O)CC[C@@H]4[C@H]3CC[C@@]21CC [Levonorgestrel] | 1.01 | 0.81 | 0.624 | 0.673 | 0.994 | 0.816 |
